Shown are actives, neighbours in structure and some others; about 0.52% of the full set was active somewhere.
Eya2 inh = qHTS Assay for Inhibitors of the Phosphatase Activity of Eya2; recombinant Eya2, OMFP fluorescence dephosphorylation (OMFP is methylfluorescein phosphate); 330,000 tested, 0.006% active; Protein phosphatase EYA2 (Homo sapiens), O00167; Potency, µM (doses to about 76.9 µM), hits mostly inhibitors
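Eya2 (0.2 uM) preincubated 10 min at ambient with compound, then OMFP substrate added at 50 uM; 10 min reaction in 50 mM HEPES pH 7.5, 50 mM NaCl, 5 uM MgCl2, 0.05% BSA, 1 mM DTT. Fluorescence read at Ex 485/Em 525 nm.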
RGS4 inh = Inhibitors of Regulator of G Protein Signaling (RGS) 4: qHTS | Transcreener GDP fluorescence polarization, RGS4-accelerated GTP hydrolysis | Potency, µM (highest dose often 114 µM), usual class: inhibitors | 390,000 tested, 0.039% active; further: nearly all actives have a fitted effect of over 75% in size
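MLSMR compounds (23 nl, pin-transferred) preincubated 10 min at room temperature with a 500nM (2x) first reagent, then RGS4 at 900nM (2x) plus Transcreener GDP mix added; fluorescence polarization (620/688 nm) read before and after 90 min at 30 °C.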
Chronic BCR inh = qHTS Assay to Find Inhibitors of Chronic Active B-Cell Receptor Signaling; ABC-DLBCL IkBa-CBG/CBR reporter, luminescence ratio, 4 h; Potency, µM (series often up to 46.1 µM), most hits filed as inhibitors; 340,000 tested, 0.05% active; active means well fitted inhibition curve with a large enough effect in the signal ratio, with a control signal flat, not every such curve was filed as active; inconclusive means small, poorly fitted or top-dose-only effect, or effect the other way, or a change in a side signal; the % refers to the signal ratio
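TMD8 ABC-DLBCL cells carrying doxycycline-inducible green luciferase fused to IkappaBalpha plus unfused red luciferase were exposed to compounds (up to 46 uM) for 4 hrs at 37C. Activity came from the overlap-corrected green/red luminescence ratio.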
KAT2A inh = qHTS Assay for Inhibitors of GCN5L2; Histone acetyltransferase KAT2A (Homo sapiens), Q92830; GCN5L2 HAT assay, ThioGlo1 CoA-SH fluorescence; Potency, µM (highest dose often 58.9 µM), usual class: inhibitors; 390,000 tested, 0.21% active; AID 504327, 2011
Target sequence (Q92830 whole entry, looked up): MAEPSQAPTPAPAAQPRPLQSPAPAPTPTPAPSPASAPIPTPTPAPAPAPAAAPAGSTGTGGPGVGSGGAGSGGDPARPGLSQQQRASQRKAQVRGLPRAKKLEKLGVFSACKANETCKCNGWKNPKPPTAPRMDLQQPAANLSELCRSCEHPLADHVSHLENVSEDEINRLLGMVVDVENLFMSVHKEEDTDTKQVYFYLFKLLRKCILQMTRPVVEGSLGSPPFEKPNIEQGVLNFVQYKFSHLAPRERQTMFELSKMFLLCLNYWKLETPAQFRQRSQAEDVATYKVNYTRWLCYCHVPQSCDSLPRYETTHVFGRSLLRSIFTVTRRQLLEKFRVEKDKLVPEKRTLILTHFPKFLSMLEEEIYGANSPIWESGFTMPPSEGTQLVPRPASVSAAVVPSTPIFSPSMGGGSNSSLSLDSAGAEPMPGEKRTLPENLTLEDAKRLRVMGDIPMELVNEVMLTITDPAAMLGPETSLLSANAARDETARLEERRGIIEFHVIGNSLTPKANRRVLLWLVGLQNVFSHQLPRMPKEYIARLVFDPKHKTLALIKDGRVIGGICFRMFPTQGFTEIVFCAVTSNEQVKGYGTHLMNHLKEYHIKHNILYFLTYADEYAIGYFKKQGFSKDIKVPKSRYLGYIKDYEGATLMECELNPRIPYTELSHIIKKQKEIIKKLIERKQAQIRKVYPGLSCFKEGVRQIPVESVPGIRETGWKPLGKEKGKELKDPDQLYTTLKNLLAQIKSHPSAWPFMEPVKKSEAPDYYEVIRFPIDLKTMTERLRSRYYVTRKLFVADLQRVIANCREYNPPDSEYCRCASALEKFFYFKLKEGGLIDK
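Compounds, pin-transferred from DMSO stocks, meet 20nM GCN5L2 for 15 min before the reaction begins with H3(1-25) peptide (75uM) and acetyl-CoA (70uM). Thiol-reactive ThioGlo1 reports CoA release over 20 min at room temperature.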
uPA generation = qHTS for Inhibitors of Cell Surface uPA Generation; cell surface uPA generation assay, qHTS; Potency, µM (titrated, usually from 38.3 µM), most hits filed as inhibitors; 330,000 tested, 0.31% active; active means well fitted inhibition curve with a large enough effect; inconclusive means small, poorly fitted or top-dose-only effect; inactive means no such curve, though single readings can be large or run the other way; tested in mouse RAW 264.7 cells; further: nearly all actives have a fitted effect of over 55% in size
USP2a block = qHTS Assay for Inhibitors of Ubiquitin-specific Protease USP2a Using CHOP2 as the Reporter. USP2 core, Ub-CHOP2 coupled fluorogenic reporter, 485/531. 330,000 tested, 0.01% active. Ubiquitin carboxyl-terminal hydrolase 2 (Homo sapiens), O75604. Potency, µM (doses to about 38.3 µM), actives largely listed as inhibitors. AID 463254, 2010
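Deubiquitinase activity read as fluorescence (485/531 nm) after Ub-CHOP2 cleavage activates the enterokinase reporter on its substrate; USP2 core 10nM, Ub-CHOP2 and substrate 25nM each, 30min compound preincubation then 60min RT; data normalized to NEM, curves fitted.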
Numbers stand for hits; . = inactive; ? = inconclusive; / = no result shown; [ ] = remark or other dose. Unless noted, the call rests on the fitted dose curve; in most records, active means well fitted curve in the direction sought with a large enough effect; inconclusive means small, poorly fitted or top-dose-only effect, or another doubt; inactive means no such curve, though single readings can be large; an effect the other way counts as inactive or inconclusive.

SMILES	Eya2 inh	RGS4 inh	Chronic BCR inh	KAT2A inh	uPA generation	USP2a block
Fc1ccc(NC(=S)NCCN2CCOCC2)cc1	.	.	.	.	.	.
COc1ccc2c(c1)C(C)=CC(C)(C)N2S(=O)(=O)c1ccc(NC(C)=O)cc1	.	.	4.47µM	.	.	.
CCOC(=O)c1nnn(-c2ccc([N+](=O)[O-])cc2[N+](=O)[O-])c1C	.	.	?	.	8.9µM	.
Cc1cc(-c2ccc(S(=O)(=O)N(C)c3ccc(C)c(C)c3)s2)on1	.	.	?	.	?	.
COc1cc(C=O)cc(OC)c1OS(=O)(=O)c1ccc(NC(C)=O)cc1	.	.	.	.	/	.
CN(NC(=O)/C=C/C(=O)O)c1ncc(C(F)(F)F)cc1Cl	.	.	.	.	.	.
COc1ccc(C(=O)NCc2c(C)nn(Cc3ccccc3)c2C)cc1S(=O)(=O)N1CCOCC1	.	.	?	.	10µM	.
COC(=O)N1C(=O)[C@@](c2ccccc2)(C2CCCCC2)N1C(=O)OC	.	.	?	.	8.9µM	.
COc1ccccc1CNC(=O)c1cc2cc(C)ccc2n1C	/	.	/	.	/	/
Cc1c(C)c2ccc(OCC(=O)N[C@@H](Cc3c[nH]c4ccccc34)C(=O)O)cc2oc1=O	.	.	.	.	.	.
Cc1ccc(N(C)S(=O)(=O)c2ccc(-c3cc(C)no3)s2)cc1	.	.	?	.	2.24µM	.
COc1ccc(C2=Nn3c(nnc3-c3ccncc3)SC2)cc1	.	.	.	.	.	.
O=C(O)CC/C=C\CC[C@H]1[C@@H](N2CCCCC2)[C@@H](O)C[C@@H]1OCc1ccc(-c2ccccc2)cc1	/	8.4µM	/	.	/	/
O=C(Nc1ccc(-c2nc3cccnc3s2)cc1)C1CCCO1 (centres undefined)	.	.	?	.	2.51µM	.
c1ccc(N/N=C(\Cc2nc3ccccc3[nH]2)c2ccccc2)cc1	.	?	?	.	?	.
CS(=O)(=O)c1ccc2nc(NC(=O)c3ccco3)sc2c1	.	.	?	.	10µM	.
COC(=O)c1ccc(NC(=O)c2cc3cc4ccc(OC)c(Cl)c4nc3s2)cc1	/	.	/	.	/	/
COc1ccc(NS(=O)(=O)c2cc(NC(=O)C3=NN(c4ccccc4)C(=O)CC3)ccc2C)cc1	/	.	/	/	.	/
Cn1ccnc1SCC(=O)c1ccc(Cl)cc1	.	.	18µM	.	.	.
COc1ccc2c(c1)c(C(=O)N/N=C/c1ccc(Br)cc1)c(C)n2C	.	.	.	.	11µM	.
COc1cc(OC)cc(-c2c(-c3cccs3)c3cc(Br)ccc3n2C)c1	.	.	.	.	.	.
Cn1c(=O)c2[nH]c(=S)n(Cc3ccccc3)c2n(C)c1=O	/	?	/	/	.	/
O=C(NCc1ccc(F)cc1)c1cc(-c2cccs2)on1	.	.	.	.	/	.
COc1ccc(OC)c(NC(=O)C(CC(=O)O)NCc2ccco2)c1 (centres undefined)	.	.	.	3.2µM	.	.
COc1cc2c(c(OC)c1OC)-c1ccc(OC)c(=O)cc1C(NC(=O)c1ccccc1)CC2 (centres undefined)	/	.	/	/	.	/
SMILES	Eya2 inh	RGS4 inh	Chronic BCR inh	KAT2A inh	uPA generation	USP2a block
CCOC(=O)c1ccc(N=c2ssnc2Cl)cc1	.	?	.	12.6µM	.	.
CC1CCN(c2nc(-c3cccnc3)nc3scc(-c4ccccc4)c23)CC1	.	.	?	.	.	.
O=C(Cc1ccccc1)NCc1ccc(-n2cccc2)cc1	.	.[11.4 µM]	.	.	1.8µM	.
COc1ccc(NS(=O)(=O)c2cc(NC(=O)[C@@H](NC(=O)c3ccccc3)C(C)C)ccc2C)cc1	.	.	.	.	13µM	.
Cc1onc(-c2ccccc2)c1-c1nc2ccccc2c(=O)o1	.	.	?	.	.	.
Cc1ccc2[nH]c(-c3ccccc3)cc(=O)c2c1	.	.	5.6µM	.	?	.
CCOc1ccc(N(C)C(=O)c2oc(=O)c3ccccc3c2-c2ccccc2)cc1	/	.	/	.	/	/
Cc1ccc2c(c1)N(C(=O)N1CCC(C(=O)NCCC3=CCCCC3)CC1)CC(C)O2 (centres undefined)	/	.	/	.	/	/
Cc1cccc(NC(=O)c2ccc([N+](=O)[O-])o2)c1C	.	.	.	.	.	.
N#Cc1ccc(Oc2c(Cl)cncc2Cl)cc1	.	.	.	.	.	.
O=C(Nc1nc2cc(Cl)ccc2s1)C1CCCN(S(=O)(=O)c2cccc3cccnc23)C1 (centres undefined)	.	.	?	.	12.6µM	.
COc1ccc(N=c2ssnc2Cl)cc1	.	.[11.4 µM]	.	12.6µM	.	.
COc1cccc(CN2CCCC(C(=O)Nc3ccc(-c4cscn4)cc3)C2)c1 (centres undefined)	.	.	.	?	7.1µM	.
COc1ccccc1N1CCN(S(=O)(=O)c2c(C)sc3ncn(CC(=O)Nc4ccccc4F)c(=O)c23)CC1	/	.	/	.	/	/
O=S(=O)(O)c1cc(O)c2c(O)c(N=Nc3cc(Cl)ccc3O)c(S(=O)(=O)O)cc2c1	?	.	.	.	.	.
Clc1nc(-c2ccccn2)nc2scc(-c3ccccc3)c12	.	.	?	.	10µM	.
COc1ccccc1N1CCN(Cc2cc(COC(C)C)c3cccnc3c2O)CC1	/	.	/	.	/	/
CCC1CCCCN1S(=O)(=O)c1cc2c3c(c1)CC(=O)N3CCC2 (centres undefined)	/	.	.	.	/	/
Cc1ccc(C)c(S(=O)(=O)NCc2ccncc2)c1	.	.	.	3.2µM	.	.
Cc1cccc(Cn2c(=O)n(-c3ccc(CC(=O)NCc4ccco4)cc3)c(=O)c3sccc32)c1	.	.	5µM	.	?	.
OCC1OC(Oc2cccc3ccccc23)C(O)C(O)C1O (centres undefined)	.	.	.	.	.	.

Screening results (PubChem BioAssay)
